The source of these data is PubChem BioAssay AID488838 (National Center for Advancing Translational Sciences (NCATS), 2010).

Results filed as inconclusive are left out. Where a call stands in place of a potency, no number is given. Calls of active or inactive are those of the source. Calls follow the shape of the dose curve; as a rule, active = well fitted inhibition curve with a large enough effect; inconclusive = small, poorly fitted or top-dose-only effect; inactive = flat fitted curve, though single readings scatter.

Chain of Luciferin 4-monooxygenase (Photinus pyralis) (P08659 whole entry, looked up, canonical isoform): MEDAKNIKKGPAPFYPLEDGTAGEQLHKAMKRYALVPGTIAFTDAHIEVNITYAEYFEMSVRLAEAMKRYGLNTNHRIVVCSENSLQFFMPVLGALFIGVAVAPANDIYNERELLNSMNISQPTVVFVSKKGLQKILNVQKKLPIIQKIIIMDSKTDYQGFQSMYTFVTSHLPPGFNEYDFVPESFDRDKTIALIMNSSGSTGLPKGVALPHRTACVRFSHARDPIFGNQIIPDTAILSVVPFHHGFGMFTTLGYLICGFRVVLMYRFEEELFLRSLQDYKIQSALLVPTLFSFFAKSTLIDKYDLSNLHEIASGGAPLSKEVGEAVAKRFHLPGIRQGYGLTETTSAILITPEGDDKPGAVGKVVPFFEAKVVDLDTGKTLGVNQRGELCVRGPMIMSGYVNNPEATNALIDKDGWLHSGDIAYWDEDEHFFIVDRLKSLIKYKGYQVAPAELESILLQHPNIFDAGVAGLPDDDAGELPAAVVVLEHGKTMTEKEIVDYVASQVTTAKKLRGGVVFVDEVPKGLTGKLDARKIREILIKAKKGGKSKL

This test addresses Luciferin 4-monooxygenase (Photinus pyralis) (UniProt P08659). As to the kind of experiment: Counterscreen Assay for Enhancers of SMN2 Splice Variant Expression: Interaction with Luciferase Reporter for Further Probe SAR. The conditions noted are these: purified firefly luciferase, luminescence, 5 min; series mostly up to 57.5 µM. The text has this: NIH Chemical Genomics Center [NCGC] NIH Molecular Libraries Probe Production centers Network [MLPCN] MLPCN Grant: R03 MH084179-01 Assay Submitter (PI): Elliot Androphy NCGC Assay Overview: Spinal muscular atrophy (SMA) is caused by insufficient levels of the survival motor neuron protein SMN. The SMN locus on chromosome 5q13 contains two inverted copies of SMN called SMN1 and SMN2 which are 99% identical at the amino acid level. SMN1 is a fully functional protein and SMN2 skips exon 7 90% of the time. Skipping of exon 7 produces non-functional protein product. 10% of the SMN2 protein includes exon 7 and is fully functional. In the SMA disease state, mutations in the SMN1 locus are the cause of the disease state. Because only 10% of SMN2 is of the fully functional form, it is not sufficient to overcome the deficiency produced by the loss of the SMN1 product. A therapy that either increases the amount of SMN2 product made increases the inclusion of exon 7 has been proposed for the treatment of SMA. We have designed an assay to identify small molecules that can increase the amount of functional SMN2 product by appending a luciferase reporter gene after the native SMN2 gene, such that inclusion of exon 7 in the expressed product places the luciferase sequence in frame, thus generating functional luciferase enzyme. One potential source of false positives in the primary screening assay is stabilization of the reporter luciferase via direct binding. This assay attempts to identify such compounds by screening directly for luciferase activity in the absence of the cellular system.
NCGC Assay Protocol Summary: The primary screen utilizes a luciferase reporter gene assay, combining the promoter and splicing based cassettes in tandem with the major portion of the native SMN1 cDNA, and then transfected into HEK293 cells. Compounds that modulate luciferase signal presumably modulate expression of […]. In this assay, we utilize purified firefly luciferase in lieu of a cellular reporter to identify compounds interacting directly with luciferase in the primary screen. Sequence, Parameter, Value, Description (1) Reagent, 2.5 uL, Enzyme in buffer (note A) (2) Compound, 23 nL, From stock solutions (3) Time, 5 minutes, Room temp (4) Reagent#2.5 ul, Luciferase detection reagent (note B) (5) Detector, 1 sec integrate, Luminescent read on Viewlux (note C) Sigma enzyme (1 mg) considered to be MW 61,000 diluted in 357 ul assay buffer to 50 uM stock. A - Enzyme and buffer consists of 50 mM Tris-acetate pH 7.6, 10 mM Mg acetate 0.05% BSA, 0.01% Tween and 5 nM firefly luciferase B - Detection reagent = britelite plus diluted 1:10 in PBS C - Viewlux settings were 1 second integration medium sensitivity Keywords: Spinal muscular atrophy, SMA, SMN2, high throughput screening, MLSMR, MLPCN, NIH Roadmap, qHTS and NCGC
In general terms: The purpose of a counterscreen is to sort out artefacts and off-target activity.
Regarding `CN(C)c1cccc(-c2nccc(N3CCC(C(N)=O)CC3)n2)c1`, the Potency entry was “inactive”.

Regarding `O=C(c1ccccc1)N1CCN(c2nc(-c3ccc(Br)cc3)cs2)CC1`, the Potency entry is “inactive”.

On to `NC(=O)C1CCN(c2nccc(Cl)n2)CC1`, for which the Potency entry is “inactive”.

Take `CCOC(=O)C1CCN(c2nc(-c3ccc(Br)cc3)cs2)CC1`: the Potency entry is “inactive”.

For `Cc1ccc(-c2nnc(N3CCC(C(N)=O)CC3)s2)cc1`, the Potency is 16 µM (active).

Consider `CC(=O)N1CCN(c2nc(-c3ccc(Br)cc3)cs2)CC1`, for which the Potency is 0.8 µM (active).

As to `CC(C)Oc1cccc(-c2ccnc(N3CCC(C(N)=O)CC3)n2)c1`, the Potency was 10.1 µM (active).

`Brc1ccc(-c2csc(N3CCC(c4nn[nH]n4)CC3)n2)cc1`: the Potency was 16 µM (active).

In the case of `CS(=O)(=O)N1CCN(c2nc(-c3ccc(Br)cc3)cs2)CC1`, the Potency result was “inactive”.

With `CN(C)c1cccc(-c2cnc(N3CCC(C(N)=O)CC3)nc2)c1`, the Potency is 11.3 µM (active).

Take `CC(=O)C1CCN(c2ncc(-c3cccc(N(C)C)c3)s2)CC1`: the Potency was 5.05 µM (active).

Turning to `CN(C)C(=O)C1CCN(c2nc(-c3ccc(Br)cc3)cs2)CC1`, the Potency is 8 µM (active).

Take `CN(C)c1cccc(-c2ncnc(N3CCC(C(N)=O)CC3)n2)c1`: the Potency entry is “inactive”.

Regarding `NC(=O)C1CCN(c2nc(-c3ccc4c(c3)OCO4)cs2)CC1`, the Potency is 28.4 µM (active).

Take `O=C(C1CCN(c2nc(-c3ccc(Br)cc3)cs2)CC1)N1CCNCC1`: the Potency result is “inactive”.

With `CC(=O)NC1CCN(c2nc(-c3ccc(Br)cc3)cs2)CC1`, the Potency result is “inactive”.

On to `COc1ccc(-c2csc(N3CCC(C(N)=O)CC3)n2)cc1OC`, for which the Potency result is “inactive”.

As to `NC(=O)C1CCN(c2ncc(Br)s2)CC1`, the Potency entry was “inactive”.

`NC(=O)C1CCN(c2nccc(-c3ccc4c(c3)OCCCO4)n2)CC1`: the Potency result was “inactive”.

For the molecule `CN(C)c1cccc(-c2cnc(N3CCC(c4ncc[nH]4)CC3)s2)c1`, the Potency is 20.1 µM (active).

`NC(=O)C1CCN(c2ncc(-c3ccc4c(c3)OC(F)(F)O4)s2)CC1`: the Potency was 16 µM (active).

`CC(C)(C)OC(=O)NC1CCN(c2nc(-c3ccc(Br)cc3)cs2)CC1`: the Potency entry was “inactive”.

Turning to `Cc1cnc(N2CCC(C(N)=O)CC2)nc1-c1cccc(N(C)C)c1`, the Potency result was “inactive”.

For the molecule `NC(=O)C1CCN(c2ncc(Br)cn2)CC1`, the Potency entry is “inactive”.

With `NC(=O)C1CCN(c2ncc(-c3ccc4c(c3)OCCCO4)s2)CC1`, the Potency is 2.84 µM (active).

In the case of `NC(=O)C1CCN(c2nc(-c3cccc(C(F)(F)F)c3)cs2)CC1`, the Potency entry is “inactive”.

Regarding `NC(=O)C1CCN(c2nnc(-c3ccc4c(c3)OCCCO4)s2)CC1`, the Potency is 3.57 µM (active).

`O=C(c1ccco1)N1CCN(c2nc(-c3ccc(Br)cc3)cs2)CC1`: the Potency entry is “inactive”.

Turning to `CN(C)c1cccc(-c2cnc(N3CCC(C(N)=O)CC3)s2)c1`, the Potency is 0.635 µM (active).

For the molecule `COc1cc(-c2csc(N3CCC(C(N)=O)CC3)n2)cc(OC)c1OC`, the Potency result is “inactive”.

In the case of `O=C(O)C1CCN(c2nc(-c3ccc(Br)cc3)cs2)CC1`, the Potency was 1.42 µM (active).

As to `O=C(O)C1CCN(c2ncc(-c3ccc4c(c3)OCCCO4)s2)CC1`, the Potency is 0.005 µM (active).

For `O=C(Nc1ccccc1)C1CCN(c2ncc(-c3ccc4c(c3)OCCCO4)s2)CC1`, the Potency is 4.01 µM (active).

For the molecule `NC(=O)C1CCN(c2nc(-c3ccc4c(c3)OCCCO4)cs2)CC1`, the Potency was 0.897 µM (active).

Regarding `CCOC(=O)C1CCN(c2ncc(-c3ccc4c(c3)OCCCO4)s2)CC1`, the Potency is 8 µM (active).

For `Brc1ccc(-c2csc(N3CCNCC3)n2)cc1`, the Potency result was “inactive”.

For the molecule `NC(=O)C1CCN(c2ncc(-c3ccc(Br)cc3)s2)CC1`, the Potency was 4.01 µM (active).

Regarding `NC(=O)C1CCN(c2nc(-c3ccccc3Cl)cs2)CC1`, the Potency result was “inactive”.

For the molecule `CN(C)c1ccc(-c2csc(N3CCC(C(N)=O)CC3)n2)cc1`, the Potency result was “inactive”.

Turning to `COc1ccc(-c2cnc(N3CCC(C(N)=O)CC3)s2)cc1OC`, the Potency result was “inactive”.
